From PubChem
Shown is part of a subset that was picked to be rich in hits.
Tg IFNy HTS: T. gondii growth inhibition under IFN-gamma | Toxoplasma gondii growth in IFN-gamma-treated host cells; hits give low values | actives 3.8% (n = 69,000) | AID 1259416 | activity change, negative = inhibition, % (concentration not given with the values); in the data active means activity change below about -70%, passing the limit was not always enough;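 further: host cells are HeLa cells infected with Toxoplasma gondii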
An asterisk follows results filed as active; i = inactive; ! = repeats disagree.

SMILES | Tg IFNy HTS
O=C(c1cn[nH]n1)N(Cc1ccncc1)CC1CCCO1 (centres undefined) | 2
O=C(Cn1c(=O)cc(C(=O)N2CCCCC2)c2ccccc21)Nc1ccc(F)c(Cl)c1 | -46
CCN(CC)S(=O)(=O)N1CCCC1c1cc(C(F)(F)F)c2c(N)[nH]nc2n1 (centres undefined) | -15
CCOc1ccc(C2c3[nH]c4ccccc4c3CCN2C(=O)c2ccc(C)cc2)cc1 (centres undefined) | -95*
Cc1cc(N2CCCN(Cc3nc(C)n4ccccc34)CC2)ccn1 | 10
Cc1cc(C)n(-c2ccc(C(=O)Nc3nc(-c4cc(C)sc4C)cs3)cc2)n1 | 5
c1ccc2c(c1)COC(c1ccnc3ccccc13)N2 (centres undefined) | 23
COc1ccc(-c2nc3sc4c(c3c(=O)[nH]2)CCCC4)cc1 | -87*
COCCSc1nnc(NC(=O)c2ccco2)s1 | 192
COCCN1C(=O)CCc2cc(NS(=O)(=O)c3ccc(Br)cc3)ccc21 | 7
Cc1ccc(NC(=O)c2nnn(Cc3nc(-c4ccc(OC(C)C)cc4)oc3C)c2C)c(C)c1 | -98*
CC(=O)C(Sc1nccc(-c2cccnc2)n1)C(C)=O | -58
CC(=O)Nc1cccc(-c2ccc(C(=O)Nc3cccnc3)o2)c1 | -10
CC(NC(=O)Cc1cc(F)cc(F)c1)C(=O)NC(C(=O)OC(C)(C)C)c1ccccc1 (centres undefined) | 18
CS(=O)(=O)N1CCC2(CC1)CC(COCC1CC1)N(CC1CC1)C2 (centres undefined) | 0
Cc1ccc(NC(=O)c2c(O)c3cccnc3[nH]c2=O)cc1 | 59
COc1ccccc1-c1noc(C)c1C(=O)NC(c1ccc2c(c1)OCCO2)C(C)C (centres undefined) | 0
Cc1ccc2[nH]cc(CCNC(=O)c3cc(-c4ccccn4)nc4ccccc34)c2c1 | 61
Cc1csc(-c2csc(S(=O)(=O)N3CCC(Cc4ccccc4)CC3)c2)n1 | 12
Cc1sc(NC(=O)CSc2nc3cc4c(cc3cc2C#N)OCCO4)c(C#N)c1C | 198
Cc1cnn(Cc2nc(-c3ccc(NC(=O)c4cc(C)on4)cc3)oc2C)c1 | -95*
CCc1ccc(NC(=O)c2nc(Nc3ccccc3)c3ccccc3n2)cc1 | -6
FC(F)(F)CCc1ccnc(NCc2ccc3c(c2)OCO3)n1 | -5
Cc1cc(O)cc(=O)n1CCC(=O)Nc1cccc(Cl)c1N1CCOCC1 | -9
CCc1ncc(C(=O)N2CCc3nnc(CCc4ccccc4)n3CC2)cn1 | 7
SMILES | Tg IFNy HTS
COc1ccc(C2c3[nH]c4ccccc4c3CCN2C(=O)c2ccc(N(C)C)cc2)cc1 (centres undefined) | 58
Cc1nc2ccccn2c(=O)c1CCN1CCC(C(=O)c2ccc(F)cc2)CC1 | 4
CCCCOCC(=O)N1CCC2(CCOCC2)CC1 | 6
O=C(CC1N=C2c3ccccc3N=C(SCc3ccc(F)cc3)N2C1=O)NCc1ccccc1 (centres undefined) | -19
O=C(c1cn[nH]n1)N(CCCO)Cc1cccnc1 | 2
CC(=O)NCCC(=O)N[C@@H](Cc1cnc[nH]1)C(=O)O | 2
COc1ccc(C2CN=NC23CSc2ccccc2C3=O)cc1 (centres undefined) | -82*
COc1ccc(NC(=O)c2c(O)c3cccnc3n(-c3ccc(F)cc3)c2=O)cc1 | 31
COc1ccc(CNC(=O)Cn2ncc3c(N4CCN(C)CC4)ncnc32)cc1 | 0
COc1cc(Nc2nc(-c3nnc(-c4cccc(C)c4)o3)nc3ccccc23)cc(OC)c1 | -130*
CNCC(O)Cn1c(C)c(C)c2ccccc21 (centres undefined) | -3
CC1(C(=O)N2CCC3(CC2)NC(=O)c2ccccc2O3)NCCc2c1[nH]c1ccccc21 (centres undefined) | 47
CC(C)NC(=O)CN1C(=O)CCc2cc(S(=O)(=O)N3CCCCC3C)ccc21 (centres undefined) | 36
CCOc1ccc(-c2nc(Cn3nnc(C(=O)Nc4cccc(Cl)c4)c3C)c(C)o2)cc1OC | 89
CN(C)S(=O)(=O)c1ccc2c(c1)cc(C(=O)NCCc1ccccc1Cl)n2Cc1ccncc1 | -43
C[C@@H]1CN([C@H](C)CO)S(=O)(=O)c2ccc(-c3ccncc3)cc2O[C@H]1CN(C)S(C)(=O)=O | -104*
Cn1cc(CN2CCCC23CCN(c2ccccc2F)CC3)cn1 | -69
Cc1ccc2c(n1)N(CCn1cccn1)CCN(S(C)(=O)=O)C2 | -5
COc1ccc(CN2CCC3(CC(C(=O)NCC(C)C)=NO3)C2)cc1 (centres undefined) | 4
Cc1ccsc1[C@@H]1CCN(C(=O)c2cccc(=O)[nH]2)C[C@H]1O | 1
CCOCc1cnc2n1CCN(C(=O)Cc1cccs1)C2C (centres undefined) | 39
COc1cccc(OC)c1C(=O)c1ccncc1 | -24
Cc1ccc(/C(=C\CN2CCCC2)c2ccccn2)cc1 | 0
CN1CCN(S(=O)(=O)c2cc(C(=O)O)cc(-c3cc(F)ccc3F)c2)CC1 | 4
CCOC(=O)c1sc(NC(=O)CSc2n[nH]c(-c3ccccn3)n2)c(C#N)c1C | -108*
SMILES | Tg IFNy HTS
COCCNC(=O)c1ccc(-c2nc(CN3CCc4ccccc43)c(C)o2)cc1 | 160
Cc1[nH]nc2ccc(-c3cncc(OC[C@@H](N)Cc4ccccc4)c3)cc12 | -78*
CCN1CCC2(CC1)CN(Cc1csc(C)n1)C(=O)CO2 | 6
CC(O)CNCc1ccc(-c2ccc(F)cc2)o1 (centres undefined) | -20
COc1cc(C(=O)N2CCC3(CN(C)C(=O)O3)C2)ccn1 (centres undefined) | -51
CCCN1C[C@H](NC(=O)CCc2cc(Cl)no2)[C@@H](c2ccc(OC)cc2)C1 | 14
CCOc1ccc(NC(=O)Cn2ncc3c(N4CCC(C)CC4)ncnc32)cc1 | -31
CCC(=O)NCCc1sc(-c2ccc(Cl)cc2)nc1C | 179
CCn1c2c(ccc1=O)CC(NCc1nccs1)CC2 (centres undefined) | i
CS(=O)(=O)N1CCn2nnc(COCc3cccnc3)c2C1 | -2
CCOc1ccc2oc(=O)cc(CN3CCN(Cc4nc(-c5ccccc5C)oc4C)CC3)c2c1 | -31
CC1CC(N(C(=O)c2ccc3c(c2)OCO3)c2ccccc2)c2ccccc2N1 (centres undefined) | -96*
CSc1ccc2c(c1)C(N1CCN(C)CC1)Cc1ccccc1S2 (centres undefined) | -77*
COC(=O)c1[nH]ncc1CN(C)Cc1csc(-c2ccccc2)n1 | -1
CC(Cc1cn(C)c2ccc(F)cc12)NC(=O)Cn1nnc(-c2ccccc2)n1 (centres undefined) | 0
O=C(Nc1ccc(Sc2cccs2)cc1)c1ccc(Cl)cc1 | -62
O=C(CCCC(=O)N1C2CCC1CC(c1ccc(F)cc1)C2)N1CCc2ccccc21 (centres undefined) | 4
CCc1cccc(NC(=O)c2c(O)c3cccnc3n(-c3cccc(OC)c3)c2=O)c1 | 89
COc1ccc(C(=O)NCCc2csc(-c3ccc(F)cc3)n2)c(OC)c1 | -97*
CCOc1ccc(NC(=O)N2CCC3(CC2)NC(=O)c2ccccc2N3CC)cc1 | -2
CC(C)OCc1ncn2c1CN(S(=O)(=O)C1CC1)CCC2 | -6
CCOc1ccccc1NC(=O)c1nc(Nc2ccccc2)c2ccccc2n1 | -82*
O=C(Nc1ccc(Cl)cc1)Nc1ccccc1Sc1c(Cl)cncc1Cl | -97*
CCNC(=O)c1nc(Nc2ccccc2)c2ccccc2n1 | -27
CCc1csc(-c2ccc(N3CCN(C(=O)C4CCN(C(C)=O)CC4)CC3)nc2)n1 | 11
